# Laboratory results reported in PubChem BioAssay (Tox21).
# Results filed as inconclusive are left out. Values without a mark were called inactive. Calls of active or inactive are those of the source. The call rests on the fitted dose curve; in most records, active means well fitted curve in the direction sought with a large enough effect in the repeat runs; inconclusive means weak or mixed curves; inactive means no such curve, though single readings can be large; an effect the other way counts as inactive or inconclusive.
# Experiment: qHTS RealTime-Glo MT Cell Viability Assay in HEK293 cells - 16 hour (AID 1224872); further: nearly all actives have a fitted effect of over 50% in size; further: potency means the concentration at half of the fitted maximal effect; on activity change, negative = cytotoxicity: top concentration of the series differs between compounds
# Settings: RealTime-Glo luminescence; series mostly up to 76.8 µM; activity change, negative = cytotoxicity: at the top concentration
# Procedure, shortened: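 HEK293 cells seeded with NanoLuc/prosubstrate reagent, rested 5 h at 37 C, then dosed and kept at 37 C up to 40 h. Nonlytic real-time luminescence from viable cells read at 0, 8, 16, 24, 32 and 40 h.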
# On the % scale 0 is the no-effect control and ±100 the full control effect.
Structure (SMILES),"activity change, negative = cytotoxicity",Potency
OC(c1ccccc1)(c1ccccc1)C1CCNCC1,0.0308% [at 35.3 µM],
COC(=O)c1c(C(F)F)nc(C(F)(F)F)c(C2=NCCS2)c1CC(C)C,-15.5%,
O=C(CCN1CC1)OCC(CO)(COC(=O)CCN1CC1)COC(=O)CCN1CC1,-0.116%,
CC(C)NCC(O)c1ccc(N)c(C#N)c1 (stereo unspecified),1.99% [at 35.3 µM],
O=C(Nc1ccccc1)c1ccccc1I,-14.6%,
CC(=O)CCc1ccc2c(c1)OCO2,-1.64%,
OC(Cn1cncn1)(c1ccc(F)cc1)c1ccccc1F (stereo unspecified),8.53%,
COCC(=O)N(c1c(C)cccc1C)N1CCOC1=O,14.7%,
O=NN1CCN(N=O)CC1,-4.95%,
ClCCCN1CCN(c2cccc(Cl)c2)CC1,-19.6% [at 35.3 µM],
N#Cc1ccncc1,11.1%,
Cc1cccc(C#N)c1,1.52%,
ClCCOCOCCCl,-6.12%,
CCN(Cc1ccc(Cl)nc1)/C(=C/[N+](=O)[O-])NC,3.17% [at 35.3 µM],
CC(C)(C)NCC(O)c1cc(Cl)c(N)c(Cl)c1 (stereo unspecified),3.01% [at 35.3 µM],
CCCSP(=S)(OCC)Oc1ccc(Cl)cc1Cl (stereo unspecified),-3.37%,
CCOP(=S)(Oc1cnc(C(C)(C)C)nc1)OC(C)C (stereo unspecified),-13.3%,
CCC(C)(C)c1cc(-n2nc3ccccc3n2)c(O)c(C(C)(C)CC)c1,,24.9 µM (active)
CC1(C)CON(Cc2ccccc2Cl)C1=O,-0.931%,

Structure (SMILES),"activity change, negative = cytotoxicity",Potency
NC(=S)C(N)=S,23.6%,
C=C(C)[C@@H]1CC=C(C=O)CC1,-2.72%,
CCCCOP(=O)(O)OCCCC,4.83%,
NC(=O)O,3.84%,
O=[N+]([O-])c1cccc2cccnc12,-4.88%,
CC1=C(C(=O)O)N2C(=O)[C@@H](N)[C@H]2SC1,1.93% [at 15.8 µM],
Cc1cc(C)nc(Nc2ccccc2)n1,-9.37%,
CCS(=O)(=O)C(C)(C)S(=O)(=O)CC,5.04% [at 35.3 µM],
CNC(=O)Oc1c(C(C)(C)C)cc(C)cc1C(C)(C)C,4.73%,
CCOC(=O)CP(=O)(OCC)OCC,0.0288%,
CNC(=O)Oc1ccccc1C1OCCO1,3.19%,
CC(=O)Nc1cc([As](=O)(O)O)ccc1O,-11% [at 35.3 µM],
ClC(Br)Br,10.3%,
OC(c1ccc(F)cc1)(c1cncnc1)c1ccccc1Cl (stereo unspecified),-22.2%,
C[N+](C)=CCl,17.2%,
CCC1(c2ccccc2)C(=O)NC(=O)NC1=O,6.74%,
CC(Cl)(Cl)[N+](=O)[O-],-0.855%,
CCOP(=O)(OCC)OP(=O)(OCC)OCC,0.781%,

# Experiment: qHTS RealTime-Glo MT Cell Viability Assay in HepG2 cells - 8 hour (AID 1224873); further: nearly all actives have a fitted effect of over 55% in size
# Settings: RealTime-Glo luminescence; series mostly up to 76.8 µM; viability change, negative = cytotoxic: at the top concentration
# Procedure, shortened: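 Real-time viability: cells seeded at 600 per well together with NanoLuc and cell-permeant prosubstrate, compounds added after 5 h incubation. Luminescence tracked at 0, 8, 16, 24, 32 and 40 h of exposure.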
row,Structure (SMILES),"viability change, negative = cytotoxic"
1,OC(c1ccccc1)(c1ccccc1)C1CCNCC1,-11% [at 35.3 µM]
2,COC(=O)c1c(C(F)F)nc(C(F)(F)F)c(C2=NCCS2)c1CC(C)C,-4.21%
3,O=C(CCN1CC1)OCC(CO)(COC(=O)CCN1CC1)COC(=O)CCN1CC1,2.15%
4,CC(C)NCC(O)c1ccc(N)c(C#N)c1 (stereo unspecified),2.07% [at 35.3 µM]
5,O=C(Nc1ccccc1)c1ccccc1I,-12.3%
6,CC(=O)CCc1ccc2c(c1)OCO2,5.99%
7,OC(Cn1cncn1)(c1ccc(F)cc1)c1ccccc1F (stereo unspecified),-8.71%
8,COCC(=O)N(c1c(C)cccc1C)N1CCOC1=O,1.7%
9,O=NN1CCN(N=O)CC1,-4.89%
10,ClCCCN1CCN(c2cccc(Cl)c2)CC1,-4.46% [at 35.3 µM]
11,N#Cc1ccncc1,0.896%
12,Cc1cccc(C#N)c1,1.79%
13,ClCCOCOCCCl,1.46%
14,CCN(Cc1ccc(Cl)nc1)/C(=C/[N+](=O)[O-])NC,-0.63% [at 35.3 µM]
15,CC(C)(C)NCC(O)c1cc(Cl)c(N)c(Cl)c1 (stereo unspecified),6.33% [at 35.3 µM]
16,CCCSP(=S)(OCC)Oc1ccc(Cl)cc1Cl (stereo unspecified),-11.9%
17,CCOP(=S)(Oc1cnc(C(C)(C)C)nc1)OC(C)C (stereo unspecified),-11.5%
18,CCC(C)(C)c1cc(-n2nc3ccccc3n2)c(O)c(C(C)(C)CC)c1,-5.57%
19,CC1(C)CON(Cc2ccccc2Cl)C1=O,0.701%

row,Structure (SMILES),"viability change, negative = cytotoxic"
1,NC(=S)C(N)=S,2.24%
2,C=C(C)[C@@H]1CC=C(C=O)CC1,-2.28%
3,CCCCOP(=O)(O)OCCCC,-0.354%
4,NC(=O)O,0.167%
5,O=[N+]([O-])c1cccc2cccnc12,-3.76%
6,CC1=C(C(=O)O)N2C(=O)[C@@H](N)[C@H]2SC1,1.32% [at 15.8 µM]
7,Cc1cc(C)nc(Nc2ccccc2)n1,1.57%
8,CCS(=O)(=O)C(C)(C)S(=O)(=O)CC,6.39% [at 35.3 µM]
9,CNC(=O)Oc1c(C(C)(C)C)cc(C)cc1C(C)(C)C,-1.01%
10,CCOC(=O)CP(=O)(OCC)OCC,3.79%
11,CNC(=O)Oc1ccccc1C1OCCO1,-1.87%
12,CC(=O)Nc1cc([As](=O)(O)O)ccc1O,1.27% [at 35.3 µM]
13,ClC(Br)Br,1.17%
14,OC(c1ccc(F)cc1)(c1cncnc1)c1ccccc1Cl (stereo unspecified),-14.1%
15,C[N+](C)=CCl,1.56%
16,CCC1(c2ccccc2)C(=O)NC(=O)NC1=O,0.802%
17,CC(Cl)(Cl)[N+](=O)[O-],0.887%
18,CCOP(=O)(OCC)OP(=O)(OCC)OCC,-3.02%

# Experiment: qHTS RealTime-Glo MT Cell Viability Assay in HEK293 cells - 40 hour (AID 1224874); further: nearly all actives have a fitted effect of over 50% in size; further: potency means the concentration at half of the fitted maximal effect
# Settings: RealTime-Glo luminescence; max response: hits give low values
# Procedure, shortened: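 Tox21 screen in HEK293 using RealTime-Glo MT chemistry, with cells and reagent co-dispensed. Luminescence proportional to viable cell number was captured at intervals during 40 h compound exposure at 37 C.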
Structure (SMILES),max response [%],Potency
OC(c1ccccc1)(c1ccccc1)C1CCNCC1,-12.9,
COC(=O)c1c(C(F)F)nc(C(F)(F)F)c(C2=NCCS2)c1CC(C)C,-16.3,
O=C(CCN1CC1)OCC(CO)(COC(=O)CCN1CC1)COC(=O)CCN1CC1,0.103,
CC(C)NCC(O)c1ccc(N)c(C#N)c1 (stereo unspecified),2.86,
O=C(Nc1ccccc1)c1ccccc1I,-14.8,
CC(=O)CCc1ccc2c(c1)OCO2,0.514,
OC(Cn1cncn1)(c1ccc(F)cc1)c1ccccc1F (stereo unspecified),-0.588,
COCC(=O)N(c1c(C)cccc1C)N1CCOC1=O,0.893,
O=NN1CCN(N=O)CC1,-6.3,
ClCCCN1CCN(c2cccc(Cl)c2)CC1,-25.9,
N#Cc1ccncc1,11.4,
Cc1cccc(C#N)c1,6.99,
ClCCOCOCCCl,-5.52,
CCN(Cc1ccc(Cl)nc1)/C(=C/[N+](=O)[O-])NC,2.66,
CC(C)(C)NCC(O)c1cc(Cl)c(N)c(Cl)c1 (stereo unspecified),2.03,
CCCSP(=S)(OCC)Oc1ccc(Cl)cc1Cl (stereo unspecified),1.03,
CCOP(=S)(Oc1cnc(C(C)(C)C)nc1)OC(C)C (stereo unspecified),-10.5,
CCC(C)(C)c1cc(-n2nc3ccccc3n2)c(O)c(C(C)(C)CC)c1,,22.2 µM (active)
CC1(C)CON(Cc2ccccc2Cl)C1=O,-0.432,

Structure (SMILES),max response [%],Potency
NC(=S)C(N)=S,4.8,
C=C(C)[C@@H]1CC=C(C=O)CC1,-6.37,
CCCCOP(=O)(O)OCCCC,0.827,
NC(=O)O,3.48,
O=[N+]([O-])c1cccc2cccnc12,-7.09,
CC1=C(C(=O)O)N2C(=O)[C@@H](N)[C@H]2SC1,1.69,
Cc1cc(C)nc(Nc2ccccc2)n1,-2.72,
CCS(=O)(=O)C(C)(C)S(=O)(=O)CC,3.47,
CNC(=O)Oc1c(C(C)(C)C)cc(C)cc1C(C)(C)C,-2.73,
CCOC(=O)CP(=O)(OCC)OCC,0.417,
CNC(=O)Oc1ccccc1C1OCCO1,-0.764,
CC(=O)Nc1cc([As](=O)(O)O)ccc1O,-9.14,
ClC(Br)Br,9.83,
OC(c1ccc(F)cc1)(c1cncnc1)c1ccccc1Cl (stereo unspecified),-29.2,
C[N+](C)=CCl,17.5,
CCC1(c2ccccc2)C(=O)NC(=O)NC1=O,17.3,
CC(Cl)(Cl)[N+](=O)[O-],2.41,
CCOP(=O)(OCC)OP(=O)(OCC)OCC,5.24,
